Nrf2 ARE act: Nrf2 pathway activation. AREc32 ARE-luciferase reporter (MCF7-derived line), luminescence, 24 h. Potency, µM (highest dose often 46.1 µM), most hits filed as activators. hit rate 0.31% among 410,000. AID 624171; further: nearly all actives have a fitted effect of over 65% in size
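Quantitative high-throughput format: AREc32 reporter cells, 1000 per well, received compound by pin transfer and were incubated 24 hr at 37 deg C, 5% CO2, before Steady-Glo luminescence detection.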
ATXN viability: cell viability loss in ATXN counter-screen | Potency, µM (series often up to 56.7 µM), usual class: cytotoxic | S2 cells (HEK-293 line with an ATXN2-luciferase reporter) viability, CellTiter-Fluor protease fluorescence, 24 h | hit rate 0.49% among 400,000; further: nearly all actives have a fitted effect of over 40% in size
A549 tox: A549 cytotoxicity, counter-screen for Nrf2 inhibitors; A549 ARE-Fluc cells, CellTiter-Fluor viability, 18-24 h; AID 504648; hit rate 0.16% among 390,000; Potency, µM (highest dose often 46 µM), usual class: inhibitors
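A549 ARE_Fluc cells in 5% FBS OPTI-MEM were exposed to compounds in concentration-response for 18-24 h at 37 deg C. Viability was read by CellTiter-Fluor fluorescence (Ex 405/Em 525) after 30 min, before the luciferase read.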
Nrf2 inh: Nrf2 pathway inhibition | AID 504444 | Potency, µM (series often up to 46 µM), usual class: inhibitors | hit rate 2.1% among 360,000 | A549 ARE-Fluc reporter, luciferase luminescence, 18-24 h; further: nearly all actives have a fitted effect of over 60% in size
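Concentration-response testing used A549 ARE_Fluc cells at 5000 cells/well. Following an 18-24 h compound incubation, viability was read by fluorescence (Ex 405/Em 525) and luciferase output by luminescence.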
ATXN2 expr inh: reduces ATXN2 reporter expression in HEK-293 cells. HEK-293 ATXN2-luciferase reporter, luminescence, 24 h. Potency, µM (titrated, usually from 57 µM), usual class: inhibitors. hit rate 0.72% among 360,000; further: nearly all actives have a fitted effect of over 55% in size
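qHTS (up to 57 uM final) was run with 24 h compound exposure of reporter cells at 37 °C. Each well was multiplexed: SteadyGlo luminescence measured ATXN2-luciferase expression after a fluorogenic Gly-Phe-AFC viability readout (25 uM final).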
A number is an active result; ! = not active in a repeat. Shown are actives, neighbours in structure and some others; about 2.9% of the full set was active somewhere. The call rests on the fitted dose curve; in most records, active means well fitted curve in the direction sought with a large enough effect; inconclusive means small, poorly fitted or top-dose-only effect, or another doubt; inactive means no such curve, though single readings can be large; an effect the other way counts as inactive or inconclusive.

What do the screens show for `O=[N+]([O-])c1ccc(O)c([N+](=O)[O-])c1`?
Nrf2 ARE act: inactive; ATXN viability: inactive; A549 tox: inconclusive; Nrf2 inh: inconclusive; ATXN2 expr inh: inactive

Results for O=c1[nH]c(O)c(N=Nc2cc([N+](=O)[O-])ccc2O)c(=O)[nH]1 ?
Nrf2 ARE act: inactive; ATXN viability: 9.5µM; A549 tox: 23µM; Nrf2 inh: inactive; ATXN2 expr inh: inactive

What do the screens show for `CCC1CCCCN1P(=O)(c1ccc(C)o1)C(C)(C)C` (configuration not stated)?
Nrf2 ARE act: inactive; ATXN viability: inactive; A549 tox: inactive; Nrf2 inh: inactive; ATXN2 expr inh: inactive

What do the screens show for `CCOC(=O)[C@]12Cc3c(cc(OC)c(OC)c3OC)[C@H]1N(C1CCCCC1)C(=O)c1ccccc12`?
Nrf2 ARE act: inactive; ATXN viability: 8.9µM; ATXN2 expr inh: 6.3µM

Results for COc1ccc(OCC(=O)N2CCN(Cc3nc4cc([N+](=O)[O-])ccc4n3C)CC2)cc1 ?
Nrf2 ARE act: inactive; ATXN viability: inactive; A549 tox: inactive; Nrf2 inh: 23µM; ATXN2 expr inh: inactive

Results for Cc1ccc(-c2nc(N(C)C3CCN(C)CC3)c3ccccc3n2)cc1 ?
Nrf2 ARE act: inactive; ATXN viability: inconclusive; A549 tox: inactive; Nrf2 inh: inactive; ATXN2 expr inh: 20µM

How did CN(Cc1cccc(-c2ccncc2)c1)C(=O)Oc1ccccc1Cc1ccccc1 do in these assays?
Nrf2 ARE act: inactive; ATXN viability: 18µM; ATXN2 expr inh: inconclusive

What do the screens show for `CCOC(=O)[C@]12Cc3ccccc3[C@H]1N(C(C)C)C(=O)c1ccccc12`?
Nrf2 ARE act: inactive; ATXN2 expr inh: inconclusive

How did O=[N+]([O-])c1ccc(Cl)c([N+](=O)[O-])c1 do in these assays?
Nrf2 ARE act: inactive; ATXN viability: 18µM; A549 tox: inactive; Nrf2 inh: inconclusive; ATXN2 expr inh: inconclusive

What do the screens show for `Oc1ccc2c3c1O[C@H]1[C@@H](O)CC[C@]4(O)[C@H](C2)N(CC2CCC2)CC[C@@]314`?
ATXN viability: inactive

How did CCc1nn2c(=O)c(C)c(N3CCNCC3)nc2s1 do in these assays?
A549 tox: inactive; Nrf2 inh: inactive

Results for C=C1C(=O)[C@@]23C[C@H]4[C@@H]5[C@@]6(C)CCC[C@@]57[C@@H]2[C@@H](O)[C@@H]1C[C@H]3[C@H]7N4C6 ?
Nrf2 ARE act: inactive; ATXN viability: 7.9µM; A549 tox: 13µM; Nrf2 inh: 23µM; ATXN2 expr inh: inconclusive

What do the screens show for `C[C@]12CCC3[C@@H](CC[C@@H]4C[C@H](O)CC[C@]34C)[C@@H]1CCC2=O` (some centres not stated)?
Nrf2 ARE act: inactive; ATXN viability: inactive; A549 tox: inactive; Nrf2 inh: inactive; ATXN2 expr inh: inactive

What do the screens show for `COC(=O)C1=C(c2ccc(OC(F)(F)F)cc2)C[C@@H]2CC[C@H]1N2C(=O)N1CCC(O)CC1`?
Nrf2 ARE act: inactive; ATXN viability: inactive; A549 tox: inactive; Nrf2 inh: inactive; ATXN2 expr inh: inactive

How did CN(C(=O)CSc1nc2ccc(NC(=O)COc3ccc(Cl)cc3)cc2s1)c1ccccc1 do in these assays?
Nrf2 ARE act: inactive; ATXN viability: inconclusive; A549 tox: inactive; Nrf2 inh: 15µM; ATXN2 expr inh: inconclusive

What do the screens show for `CN1CCC(N(C)c2ncnc3ccc(Br)cc23)CC1`?
Nrf2 ARE act: inactive; ATXN viability: inactive; A549 tox: inactive; ATXN2 expr inh: inactive

What do the screens show for `CC1CCC(C(C)C)C(OC(=O)Cn2c(COc3ccccc3)[n+](C)c3ccccc32)C1` (configuration not stated)?
Nrf2 ARE act: inactive; ATXN viability: 25µM; A549 tox: inconclusive; Nrf2 inh: inconclusive; ATXN2 expr inh: inconclusive

Results for C1=C(CCNCc2ccccc2)CCCC1 ?
Nrf2 ARE act: inactive; ATXN viability: inactive; A549 tox: inactive; Nrf2 inh: inactive; ATXN2 expr inh: inactive

How did O=C1C2CCCC1C(N1CCCCC1)CC2 (configuration not stated) do in these assays?
Nrf2 ARE act: inactive; ATXN viability: inactive; A549 tox: inactive; Nrf2 inh: inactive; ATXN2 expr inh: inactive

What do the screens show for `CN(C)c1c([N+](=O)[O-])cc(N2C(=O)C=CC2=O)cc1[N+](=O)[O-]`?
Nrf2 ARE act: inactive; A549 tox: inconclusive; Nrf2 inh: inconclusive; ATXN2 expr inh: 35µM

Results for C/C=C(\CC)C(=O)NC(N)=O ?
ATXN viability: inactive

What do the screens show for `CCOC(=O)[C@]12Cc3ccc(C)cc3[C@H]1N(C1CCCCC1)C(=O)c1ccccc12`?
Nrf2 ARE act: inactive; ATXN viability: 13µM; ATXN2 expr inh: 11µM

How did C[C@]12CCC3C(CC[C@H]4C[C@@H](O)CC[C@]34C)[C@H]1C=CC2=O (some centres not stated) do in these assays?
Nrf2 ARE act: 22µM; ATXN viability: inactive; A549 tox: inactive; Nrf2 inh: inconclusive; ATXN2 expr inh: inactive

Results for CN(C)CCCN=Cc1c(O)n(CCc2ccc(F)cc2)c(=O)[nH]c1=O ?
Nrf2 ARE act: inactive; ATXN viability: inactive; A549 tox: inactive; Nrf2 inh: inactive; ATXN2 expr inh: inactive

Results for Cc1cccc(C)c1-n1nnnc1C(C1CC1)N1CCC(n2c(=O)[nH]c3ccccc32)CC1 (configuration not stated) ?
Nrf2 ARE act: inactive; ATXN viability: inactive; ATXN2 expr inh: inactive

Results for CC(C)(C)n1ncc2c(=O)n(Cc3cccc(Cn4cnc5c(cnn5C(C)(C)C)c4=O)c3F)cnc21 ?
Nrf2 ARE act: inactive; ATXN viability: inactive; A549 tox: inconclusive; Nrf2 inh: 5.2µM; ATXN2 expr inh: inactive

What do the screens show for `CC1(C(=O)O)CC12c1ccccc1-c1ccccc12` (configuration not stated)?
Nrf2 ARE act: inactive; ATXN viability: inactive; A549 tox: inactive; Nrf2 inh: inactive; ATXN2 expr inh: inactive

Results for Cc1cc2c(cc(C(=O)N3CCC(C(=O)NC4CCCC4)CC3)n2Cc2c(F)cccc2Cl)o1 ?
Nrf2 ARE act: inactive; ATXN viability: inconclusive; A549 tox: inactive; Nrf2 inh: 16µM; ATXN2 expr inh: inconclusive

How did O=c1[nH]c(O)c(N=Nc2ccc(SC(F)F)cc2)c(=O)[nH]1 do in these assays?
Nrf2 ARE act: inactive; ATXN viability: inconclusive; A549 tox: inconclusive; Nrf2 inh: inactive; ATXN2 expr inh: inactive

Results for CNc1ccc2oc(C[C@H]3O[C@@]4(CC[C@H]3C)O[C@H]([C@H](C)C(=O)c3ccc[nH]3)[C@H](C)C[C@H]4C)nc2c1C(=O)O ?
Nrf2 ARE act: inactive; ATXN viability: 7.1µM; A549 tox: 3.7µM; Nrf2 inh: 1.2µM; ATXN2 expr inh: 8.9µM

Results for CN1CCN(c2ccc([N+](=O)[O-])c3no[n+]([O-])c23)CC1 ?
Nrf2 ARE act: inactive; A549 tox: 23µM; Nrf2 inh: inconclusive; ATXN2 expr inh: 2.4µM!

What do the screens show for `c1ccc(CNc2c3c(nc4ccccc24)CCC3)cc1`?
Nrf2 ARE act: inactive; ATXN viability: inconclusive; A549 tox: inactive; Nrf2 inh: inactive; ATXN2 expr inh: 18µM
